KKLEB cytotox: CF airway cell cytotoxicity counter-screen; KKLEB CF airway cells viability, ATPlite luminescence, overnight; active compounds read low; cells stimulated with P. aeruginosa culture filtrate; activity change (cytotoxicity), % at 5 µM; 360,000 tested, 0.36% active;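 active means corrected activity change at or below -50% at 5 µM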
CF NFkB block: inhibitors of cystic fibrosis induced NF-kB. KKLEB NF-kB-GFP reporter, PAF-induced, GFP fluorescence overnight. 360,000 tested, 0.86% active. inhibition, % at 5 µM;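 active means at least 50% inhibition at 5 µM, scaled per plate between neutral and stimulator controls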;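 further: PAF is a Pseudomonas aeruginosa culture filtrate used as stimulus; plate controls were PAF-stimulated DMSO wells for no effect and unstimulated DMSO wells for full effect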
TRPM1 prom inh: inhibitors of MITF-driven TRPM1 promoter in melanoma cells. inhibition, % at 12.5 µM. 330,000 tested, 0.83% active. SK-MEL-5 TRPM1 promoter luciferase, 24 h;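 active means mean inhibition across replicates of 60% or more, whatever share of single replicates reaches that level; inconclusive means some that reach 60%, reason not given; inactive means mean inhibition across replicates below 60%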
ABHD5 PLIN5 PPI: inhibitors of human ABHD5-perilipin-5 interaction. Q00G26+Q8WTS1. Split G. princeps luciferase complementation, luminescence, 4 h. inhibition, % at 4 µM. 360,000 tested, 0.78% active. AID 602281;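 active means inhibition above the mean inhibition across every tested compound plus 3 SD, cut at about 22% in these data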;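 further: 0% = DMSO only wells and the 100% control is not disclosed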
Target sequence (Q00G26 whole entry, looked up): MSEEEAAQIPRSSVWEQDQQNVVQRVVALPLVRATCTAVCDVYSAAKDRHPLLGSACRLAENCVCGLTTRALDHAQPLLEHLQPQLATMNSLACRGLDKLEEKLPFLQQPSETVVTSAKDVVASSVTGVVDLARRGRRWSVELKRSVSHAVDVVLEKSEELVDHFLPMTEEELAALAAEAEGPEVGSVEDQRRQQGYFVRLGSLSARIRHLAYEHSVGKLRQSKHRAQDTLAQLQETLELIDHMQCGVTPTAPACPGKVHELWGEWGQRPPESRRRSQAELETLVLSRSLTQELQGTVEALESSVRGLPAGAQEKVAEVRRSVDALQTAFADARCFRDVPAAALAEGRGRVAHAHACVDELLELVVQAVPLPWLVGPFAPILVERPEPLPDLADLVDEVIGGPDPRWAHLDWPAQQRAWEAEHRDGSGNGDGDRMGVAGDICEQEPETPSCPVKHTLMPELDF
Target sequence (Q8WTS1 whole entry, looked up): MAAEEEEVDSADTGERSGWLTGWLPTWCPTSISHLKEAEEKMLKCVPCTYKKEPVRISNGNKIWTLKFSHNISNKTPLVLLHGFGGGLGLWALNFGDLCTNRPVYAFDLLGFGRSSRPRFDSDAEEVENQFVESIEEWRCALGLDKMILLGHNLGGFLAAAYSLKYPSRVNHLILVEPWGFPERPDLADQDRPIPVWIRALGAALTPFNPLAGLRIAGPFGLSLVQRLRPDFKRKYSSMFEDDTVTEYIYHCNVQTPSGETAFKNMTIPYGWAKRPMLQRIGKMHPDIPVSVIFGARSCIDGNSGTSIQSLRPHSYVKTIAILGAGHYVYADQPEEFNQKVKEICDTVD
Peg3 promoter: inhibitors of Peg3 promoter. 360,000 tested, 1.7% active. HeLa PEG-Prom luciferase reporter, luminescence, overnight. inhibition, % at 20 µM;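 active means inhibition of at least 50% at 20 µM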
HIF-2a block: inhibitors of HIF-2a; AID 624352; 786-0 RCC cells HIF-2a reporter, luciferase luminescence, overnight; inhibition, % at 18.8 µM; 360,000 tested, 0.72% active;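 active means inhibition of the luminescence signal of 40% or more relative to plate controls, in a single-dose primary screen at 18.75 µM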
* hit, by the source's call; ? = inconclusive; . = no result given. A selection: hits, their analogues and other compounds. The true share with any hit is near 3.1%.

SMILES | KKLEB cytotox | CF NFkB block | TRPM1 prom inh | ABHD5 PLIN5 PPI | Peg3 promoter | HIF-2a block
Cc1cc(N2C(=O)C(O)=C(C(=O)c3ccc(C)o3)C2c2cccc(Cl)c2)no1 (centres undefined) | 8 | -19 | . | -39 | 1 | 13
CN(C)CCCNC(=O)C[C@H]1C[C@H](C(=O)N2CCCCC2)[C@@]2(C)c3[nH]c4cc(-c5ccco5)ccc4c3CCN2C1=O | 17 | -11 | -19 | 10 | 65* | -6
C=CC(=O)Nc1cccc(N(C)c2ccnc(Nc3ccc(N4CCN(C)CC4)cc3)n2)c1 | -36 | 61* | 25 | -8 | 38 | 26
Cc1cc(C(=O)N/N=C/c2ccc(Cl)c([N+](=O)[O-])c2)c(C)n1-c1ccc(F)cc1 | 1 | 1 | 63* | -7 | 105* | 61*
O=C(COC(=O)CNS(=O)(=O)c1cccc(Br)c1)Nc1ccccc1Sc1ccccc1 | -7 | -19 | 2 | -9 | -9 | 3
O=c1[nH]c(Nc2ccccc2Cl)cc2ccccc12 | -14 | 2 | -7 | -22 | -136 | -114
COC(CN(C(=O)CCl)C(C(=O)NC1CCCCC1)c1ccc(Cl)cc1)OC (centres undefined) | -1 | 8 | -3 | 0 | 16 | 4
CCOC(=O)C1=C[C@@H](C(C)(C)C)N(S(=O)(=O)c2ccc(C)cc2)[C@H]1c1ccc(F)cc1 | -4 | 15 | . | -3 | 13 | -7
O=c1c2cc(C(F)(F)F)ccc2sn1-c1ccccc1 | -10 | 51* | . | -16 | -83 | -242
O=C(Cc1ccccc1)N/N=C/c1cc(Br)cc(Cl)c1O | -16 | 5 | 17 | -1 | 53* | 10
O=C(CCl)Nc1cccc(S(=O)(=O)NC2=NCCCCC2)c1 | -18 | -7 | 76* | 23* | 51* | 35
COc1ccc(/C=C/c2cc(C(F)(F)F)[nH]c(=O)n2)cc1OC | 7 | -6 | 31 | 22* | 7 | 20
CCN(CCO)c1ccc(Nc2cc(-c3ccc(-c4ccccc4)cc3)ncn2)cc1 | 4 | -17 | . | -1 | -3 | -24
Cc1coc(NC(=O)CSc2nc(-c3ccc(Cl)cc3)cc(C(F)(F)F)c2C#N)n1 | -13 | -8 | 22 | 0 | 60* | 19
COc1ccc(C2(CNC(=O)/C=C/c3ccco3)CCCC2)cc1OC | -8 | 12 | 7 | 35* | -7 | 15
COc1ccc(NC(=O)c2oc3ccccc3c2NC(=O)c2ccc(OC)c(OC)c2)c(OC)c1 | -21 | 42 | 0 | 7 | -13 | -57
CC(=O)Nc1cccc(-c2ccnc3c2CC(C)(C(=O)Nc2ccc(C(C)C)cc2)O3)c1 (centres undefined) | -11 | 1 | . | 1 | 52* | 24
COc1ccc(C2C(C(=O)NCc3ccccn3)CCC(=O)N2c2cc(OC)c(OC)c(OC)c2)cc1 (centres undefined) | -7 | 0 | -2 | -2 | -5 | -4
Cc1cccc(C)c1NC(=O)C(c1cccc2ccccc12)n1c(=O)c(-c2cc3ccccc3[nH]2)nc2ccccc21 (centres undefined) | . | . | . | 2 | . | 0
O=C1CCCC2=C1C(c1cccc(O)c1)C1=C(N2)c2ccccc2C1=O (centres undefined) | 2 | -13 | 7 | 4 | 25 | 17
CN(C)CCCNC(=S)NCC(c1ccc(Cl)cc1Cl)c1c[nH]c2ccccc12 (centres undefined) | -2 | 18 | 46 | 15 | 103* | 12
O=C(NCCCl)Nc1ncn[nH]1 | -11 | -5 | -5 | -3 | 100* | -4
O=C(Nc1ccc2c(c1)oc1ccccc12)c1ccncc1 | 21 | -51 | -44 | 22* | -116 | -181
O=C(N/N=C/c1cc(Br)cc(Br)c1O)c1cccc(S(=O)(=O)N2CCOCC2)c1 | -8 | 40 | 27 | 9 | 55* | 10
CN(C)CCCNC(=O)c1ccc(Oc2ccccc2)cc1 | 21 | -11 | 5 | 3 | 8 | 4
SMILES | KKLEB cytotox | CF NFkB block | TRPM1 prom inh | ABHD5 PLIN5 PPI | Peg3 promoter | HIF-2a block
O=C(CN1C(=O)c2ccccc2S1(=O)=O)Nc1ncc(Cl)cc1Cl | -8 | 12 | 38 | -8 | 58* | 32
Cc1cccc(NC(=O)c2cc(-c3ccccn3)nc3ccccc23)c1C | 5 | 6 | 5 | 1 | 31 | 3
CC(C)C[C@@H]1CN=C(N)N1C[C@@H]1CCCN1C[C@@H](C(C)C)N1C[C@@H](Cc2ccccc2)N(CCc2ccc(Cl)c(Cl)c2)C1=N | -2 | 8 | 8 | 6 | -7 | -3
CCOC(=O)c1sc2nc(-c3ccco3)c3c(c2c1N)CC(C)(C)OC3 | 14 | -8 | -10 | 30* | 25 | -45
COc1cc(/C=C/C(=O)OCC(=O)c2c(N)n(C)c(=O)n(C)c2=O)ccc1OCC#N | 4 | 7 | 8 | -3 | 3 | 3
C=CCn1cc(-c2ccccc2)cc(C#N)c1=O | -96* | 8 | -18 | -6 | 1 | 12
CC(=O)N1CCC(C(=O)N2CCN(S(=O)(=O)c3ccc(Cl)s3)CC2)CC1 | 15 | 7 | -8 | 2 | 14 | 11
CCOCCCNC(=O)CSc1nc2nc(C)c(Cc3ccccc3)c(C)n2n1 | -5 | -5 | 9 | -2 | 4 | 10
COc1ccccc1N(C)S(=O)(=O)c1ccc(C(=O)Nc2cccc(S(=O)(=O)N3CCOCC3)c2)cc1 | 20 | 3 | -7 | 3 | 50* | 11
Cc1cc(C(=O)Nc2ccc(C#N)cc2)on1 | -2 | -17 | -17 | -8 | -25 | -54
CCCCCc1cc(=O)oc2c(C(CCN3CCCC(C)C3)c3ccc4c(c3)OCO4)c(OC)cc(OC)c12 (centres undefined) | -1 | 21 | 10 | 10 | 98* | 15
Cc1c2ccccc2c(C)c2c1ccc1ccccc12 | 14 | 0 | -71 | -10 | 69* | -68
O=C(Nc1ccc(N2CCN(c3ncccc3C(F)(F)F)CC2)nc1)c1cccs1 | -5 | 8 | 17 | 2 | 104* | 7
CNc1ncnc(Sc2nc(N)nc3nc[nH]c23)c1[N+](=O)[O-] | 5 | 4 | 71* | 12 | 48 | 9
COc1ccc(/C=C(\NC(=O)c2ccc([N+](=O)[O-])cc2)C(=O)N2CCOCC2)cc1 | -6 | 6 | -2 | -4 | 5 | 20
COc1ccc([C@H]2C[C@@H](O)[C@H](n3cc(COC(=O)c4ccccc4)nn3)CN2CC2CCCCC2)cc1 | 8 | -27 | . | -13 | 52* | -15
